# From paper PMC7862700, “An all-to-all approach to the identification of sequence-specific readers for epigenetic DNA modifications on cytosine”
# Assays:
# Experiment in all cases: DAPPL (digital affinity profiling via proximity ligation, sequencing); 10 mM Tris-HCl pH 7.5, 50 mM NaCl, 1 mM DTT, 4% glycerol, room temperature, 30 min; GST-TFs on glutathione beads, 16-mer random dsDNA library, 0.1% formaldehyde crosslink after washing; high values mean tight binding
# [1] = target: T1, FLI1 (Homo sapiens, UniProt Q01543 1-452); conditions: protein: recombinant; tags: N-terminal GST; dsDNA, one strand shown
# T1 sequence: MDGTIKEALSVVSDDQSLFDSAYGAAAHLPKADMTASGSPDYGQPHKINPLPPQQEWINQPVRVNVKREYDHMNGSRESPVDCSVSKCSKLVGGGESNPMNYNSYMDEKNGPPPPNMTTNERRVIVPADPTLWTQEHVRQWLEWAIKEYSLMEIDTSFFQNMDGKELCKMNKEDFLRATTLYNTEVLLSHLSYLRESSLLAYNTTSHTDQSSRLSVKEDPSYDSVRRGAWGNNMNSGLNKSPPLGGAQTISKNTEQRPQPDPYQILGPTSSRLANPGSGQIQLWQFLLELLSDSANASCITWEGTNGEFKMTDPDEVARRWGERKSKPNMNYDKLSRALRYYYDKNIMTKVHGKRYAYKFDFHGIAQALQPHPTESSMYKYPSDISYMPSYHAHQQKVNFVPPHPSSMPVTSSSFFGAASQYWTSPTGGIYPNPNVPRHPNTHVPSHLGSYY
# In short: (§1)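 Pools of DNA-barcoded human transcription factors, expressed in yeast as GST fusions on glutathione beads and combined with a tag-only sample, were incubated with 200 nmole of a 16-mer random double-stranded DNA library. Incubation took 30 min at room temperature in Tris/NaCl/DTT/glycerol buffer and was followed by washing, 0.1% formaldehyde crosslinking, proximity ligation (BsaI/T4 ligase, 1 h, 37 °C), PCR amplification and sequencing on an Illumina NextSeq500. Binding signal is the ratio of a hexamer's read frequency for a factor to its frequency for the tag-only sample.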
# [2] = target: T2, ELK1 (Homo sapiens, UniProt P19419 1-428); conditions: protein: recombinant; tags: N-terminal GST; dsDNA, one strand shown
# T2 sequence: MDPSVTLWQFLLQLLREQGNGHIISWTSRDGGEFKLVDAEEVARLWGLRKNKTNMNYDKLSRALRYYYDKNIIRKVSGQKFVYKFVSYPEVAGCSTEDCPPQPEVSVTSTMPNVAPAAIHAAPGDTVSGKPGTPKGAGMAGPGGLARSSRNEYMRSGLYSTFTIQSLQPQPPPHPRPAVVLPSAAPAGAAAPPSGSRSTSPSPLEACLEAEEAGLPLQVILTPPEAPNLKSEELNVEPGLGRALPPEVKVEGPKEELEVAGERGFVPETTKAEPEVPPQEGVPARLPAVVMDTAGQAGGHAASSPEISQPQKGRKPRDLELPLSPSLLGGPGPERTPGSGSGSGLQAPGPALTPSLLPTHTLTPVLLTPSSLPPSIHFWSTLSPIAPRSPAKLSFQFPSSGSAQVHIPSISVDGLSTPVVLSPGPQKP
# In short: as §1
# [3] = target: T3, GABPA (Homo sapiens, UniProt Q06546 1-454); conditions: protein: recombinant; tags: N-terminal GST; dsDNA, one strand shown
# T3 sequence: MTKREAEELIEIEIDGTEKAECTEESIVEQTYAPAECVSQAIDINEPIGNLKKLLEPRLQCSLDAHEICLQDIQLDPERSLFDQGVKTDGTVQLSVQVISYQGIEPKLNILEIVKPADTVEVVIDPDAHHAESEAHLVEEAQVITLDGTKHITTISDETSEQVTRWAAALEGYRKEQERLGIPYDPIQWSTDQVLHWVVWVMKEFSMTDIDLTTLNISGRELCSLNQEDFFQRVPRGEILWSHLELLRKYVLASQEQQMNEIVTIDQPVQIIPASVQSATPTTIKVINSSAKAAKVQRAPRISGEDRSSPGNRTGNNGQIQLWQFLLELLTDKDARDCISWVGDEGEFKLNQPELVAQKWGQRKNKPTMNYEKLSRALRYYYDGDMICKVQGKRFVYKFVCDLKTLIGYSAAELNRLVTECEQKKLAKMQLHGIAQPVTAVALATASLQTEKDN
# In short: as §1
# [4] = target: T4, ERG (Homo sapiens, UniProt P11308 1-479); conditions: protein: recombinant; tags: N-terminal GST; dsDNA, one strand shown
# T4 sequence: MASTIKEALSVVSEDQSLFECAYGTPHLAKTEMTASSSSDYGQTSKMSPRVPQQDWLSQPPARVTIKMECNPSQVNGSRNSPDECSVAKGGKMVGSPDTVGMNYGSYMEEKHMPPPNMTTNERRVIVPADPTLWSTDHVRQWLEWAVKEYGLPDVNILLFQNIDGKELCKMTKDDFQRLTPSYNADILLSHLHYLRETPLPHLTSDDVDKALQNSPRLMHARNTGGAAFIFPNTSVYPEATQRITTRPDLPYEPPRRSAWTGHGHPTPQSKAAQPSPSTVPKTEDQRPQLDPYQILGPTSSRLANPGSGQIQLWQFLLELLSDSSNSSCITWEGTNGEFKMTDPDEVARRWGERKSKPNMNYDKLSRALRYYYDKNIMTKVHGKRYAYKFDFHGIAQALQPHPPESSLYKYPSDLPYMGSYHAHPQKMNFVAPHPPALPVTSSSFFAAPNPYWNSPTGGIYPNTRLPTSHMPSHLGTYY
# In short: as §1
# [5] = target: ELF1 (Homo sapiens, UniProt P32519 1-619); conditions: protein: recombinant; tags: N-terminal GST; dsDNA, one strand shown
# In short: as §1
# [6] = target: T5, EHF (Homo sapiens, UniProt Q9NZC4 1-300); conditions: protein: recombinant; tags: N-terminal GST; dsDNA, one strand shown
# T5 sequence: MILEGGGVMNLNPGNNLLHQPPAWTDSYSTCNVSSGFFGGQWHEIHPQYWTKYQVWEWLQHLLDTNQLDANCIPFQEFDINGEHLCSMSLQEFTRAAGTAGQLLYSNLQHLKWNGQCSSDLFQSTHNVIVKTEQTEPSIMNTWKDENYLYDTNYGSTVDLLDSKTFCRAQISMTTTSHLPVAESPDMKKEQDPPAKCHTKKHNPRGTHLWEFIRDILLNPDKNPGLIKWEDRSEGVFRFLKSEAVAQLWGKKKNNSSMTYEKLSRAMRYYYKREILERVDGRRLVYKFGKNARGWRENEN
# In short: as §1
# [7] = target: SPI1 (Homo sapiens, UniProt P17947 1-270); conditions: protein: recombinant; tags: N-terminal GST; dsDNA, one strand shown
# In short: as §1
# [8] = target: SPIB (Homo sapiens, UniProt Q01892 1-262); conditions: protein: recombinant; tags: N-terminal GST; dsDNA, one strand shown
# In short: as §1
# [9] = target: T6, ELK3 (Homo sapiens, UniProt P41970 1-407); conditions: protein: recombinant; tags: N-terminal GST; dsDNA, one strand shown
# T6 sequence: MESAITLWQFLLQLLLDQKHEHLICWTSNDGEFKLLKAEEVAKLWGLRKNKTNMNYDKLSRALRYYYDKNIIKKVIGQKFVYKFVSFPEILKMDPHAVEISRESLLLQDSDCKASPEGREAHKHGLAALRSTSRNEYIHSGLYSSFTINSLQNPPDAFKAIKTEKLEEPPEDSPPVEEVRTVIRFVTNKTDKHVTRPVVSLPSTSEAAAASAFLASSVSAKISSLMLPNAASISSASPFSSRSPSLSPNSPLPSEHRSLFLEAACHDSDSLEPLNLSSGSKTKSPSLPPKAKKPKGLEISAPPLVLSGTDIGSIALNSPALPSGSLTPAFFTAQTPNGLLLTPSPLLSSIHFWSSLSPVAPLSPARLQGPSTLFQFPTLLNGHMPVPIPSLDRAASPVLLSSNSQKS
# In short: as §1
# [10] = target: T7, FEV (Homo sapiens, UniProt Q99581 1-238); conditions: protein: recombinant; tags: N-terminal GST; dsDNA, one strand shown
# T7 sequence: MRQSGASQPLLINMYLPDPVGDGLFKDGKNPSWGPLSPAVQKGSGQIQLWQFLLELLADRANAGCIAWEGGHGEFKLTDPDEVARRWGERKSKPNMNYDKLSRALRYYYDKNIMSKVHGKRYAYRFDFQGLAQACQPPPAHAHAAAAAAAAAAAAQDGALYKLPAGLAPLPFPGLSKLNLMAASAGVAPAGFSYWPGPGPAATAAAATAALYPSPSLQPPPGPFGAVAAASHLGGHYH
# In short: as §1
# [11] = target: ETV5 (Homo sapiens, UniProt P41161 1-510); conditions: protein: recombinant; tags: N-terminal GST; dsDNA, one strand shown
# In short: as §1
# [12] = target: HSF1 (Homo sapiens, UniProt Q00613 1-529); conditions: protein: recombinant; tags: N-terminal GST; chain copies: 3; dsDNA, one strand shown
# In short: as §1
# [13] = target: T8, SPIC (Homo sapiens, UniProt Q8N5J4 1-248); conditions: protein: recombinant; tags: N-terminal GST; dsDNA, one strand shown
# T8 sequence: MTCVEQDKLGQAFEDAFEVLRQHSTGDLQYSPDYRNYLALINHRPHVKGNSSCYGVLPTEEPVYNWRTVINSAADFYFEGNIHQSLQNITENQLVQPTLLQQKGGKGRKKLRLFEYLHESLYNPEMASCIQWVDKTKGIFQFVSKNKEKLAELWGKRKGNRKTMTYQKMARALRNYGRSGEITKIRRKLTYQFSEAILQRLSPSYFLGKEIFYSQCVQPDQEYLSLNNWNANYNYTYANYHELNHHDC
# In short: as §1
# [14] = target: ELF4 (Homo sapiens, UniProt Q99607 1-663); conditions: protein: recombinant; tags: N-terminal GST; dsDNA, one strand shown
# In short: as §1
# [15] = target: T9, ELK4 (Homo sapiens, UniProt P28324-2 1-405); conditions: protein: recombinant; tags: N-terminal GST; dsDNA, one strand shown
# T9 sequence: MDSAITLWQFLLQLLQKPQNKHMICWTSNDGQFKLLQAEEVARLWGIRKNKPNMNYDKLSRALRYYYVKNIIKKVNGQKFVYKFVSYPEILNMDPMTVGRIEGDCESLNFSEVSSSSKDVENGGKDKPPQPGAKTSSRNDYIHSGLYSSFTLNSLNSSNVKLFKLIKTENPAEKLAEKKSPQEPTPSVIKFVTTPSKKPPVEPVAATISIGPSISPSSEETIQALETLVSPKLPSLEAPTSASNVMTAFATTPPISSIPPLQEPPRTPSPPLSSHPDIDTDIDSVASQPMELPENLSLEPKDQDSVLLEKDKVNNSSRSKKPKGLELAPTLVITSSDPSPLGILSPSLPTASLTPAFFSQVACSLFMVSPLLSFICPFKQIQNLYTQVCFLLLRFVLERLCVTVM
# In short: as §1
# [16] = target: T10, ETV2 (Homo sapiens, UniProt O00321 1-342); conditions: protein: recombinant; tags: N-terminal GST; dsDNA, one strand shown
# T10 sequence: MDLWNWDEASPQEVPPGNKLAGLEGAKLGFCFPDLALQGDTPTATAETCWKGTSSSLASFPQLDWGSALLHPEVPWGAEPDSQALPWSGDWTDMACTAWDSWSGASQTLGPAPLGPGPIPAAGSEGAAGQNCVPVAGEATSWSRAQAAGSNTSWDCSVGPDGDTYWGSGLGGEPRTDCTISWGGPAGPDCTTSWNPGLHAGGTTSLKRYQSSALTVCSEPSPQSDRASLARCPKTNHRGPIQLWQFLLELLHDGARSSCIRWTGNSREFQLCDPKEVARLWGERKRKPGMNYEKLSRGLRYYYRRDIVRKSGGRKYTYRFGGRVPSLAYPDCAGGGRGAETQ
# In short: as §1
# [17] = target: T11, ELF3 (Homo sapiens, UniProt P78545 1-371); conditions: protein: recombinant; tags: N-terminal GST; dsDNA, one strand shown
# T11 sequence: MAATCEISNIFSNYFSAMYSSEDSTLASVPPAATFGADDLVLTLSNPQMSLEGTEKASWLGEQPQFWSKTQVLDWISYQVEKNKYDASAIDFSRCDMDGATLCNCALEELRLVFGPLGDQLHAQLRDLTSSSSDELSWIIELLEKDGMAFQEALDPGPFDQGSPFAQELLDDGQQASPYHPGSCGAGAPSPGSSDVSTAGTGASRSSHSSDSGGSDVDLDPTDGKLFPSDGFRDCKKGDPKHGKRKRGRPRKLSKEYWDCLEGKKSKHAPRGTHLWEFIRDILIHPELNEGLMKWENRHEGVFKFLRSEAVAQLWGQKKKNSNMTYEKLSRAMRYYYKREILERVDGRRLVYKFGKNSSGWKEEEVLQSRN
# In short: as §1
# [18] = target: CRX (Homo sapiens, UniProt O43186 1-299); conditions: protein: recombinant; tags: N-terminal GST; dsDNA, one strand shown
# In short: as §1
# [19] = target: ETV1 (Homo sapiens, UniProt P50549 1-477); conditions: protein: recombinant; tags: N-terminal GST; dsDNA, one strand shown
# In short: as §1
# Sequence of ELF4 (Q99607 whole entry): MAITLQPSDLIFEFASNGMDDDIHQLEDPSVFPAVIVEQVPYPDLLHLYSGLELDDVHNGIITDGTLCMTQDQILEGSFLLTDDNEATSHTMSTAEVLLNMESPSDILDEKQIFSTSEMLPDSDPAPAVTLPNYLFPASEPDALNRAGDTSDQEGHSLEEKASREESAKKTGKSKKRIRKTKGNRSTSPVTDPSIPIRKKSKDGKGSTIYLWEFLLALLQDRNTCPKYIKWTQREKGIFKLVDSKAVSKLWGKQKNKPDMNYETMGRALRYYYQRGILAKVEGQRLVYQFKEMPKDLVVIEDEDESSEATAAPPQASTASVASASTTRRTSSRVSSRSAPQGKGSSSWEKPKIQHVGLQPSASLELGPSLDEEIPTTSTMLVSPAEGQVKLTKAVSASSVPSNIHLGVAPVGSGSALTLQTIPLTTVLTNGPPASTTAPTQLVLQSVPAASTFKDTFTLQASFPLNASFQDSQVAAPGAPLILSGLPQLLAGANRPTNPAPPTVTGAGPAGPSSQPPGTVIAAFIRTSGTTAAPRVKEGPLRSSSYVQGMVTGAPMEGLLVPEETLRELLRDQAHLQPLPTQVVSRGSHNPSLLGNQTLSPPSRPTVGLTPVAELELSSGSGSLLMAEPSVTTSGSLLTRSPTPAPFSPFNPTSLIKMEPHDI
# Sequence of ELF1 (P32519 whole entry): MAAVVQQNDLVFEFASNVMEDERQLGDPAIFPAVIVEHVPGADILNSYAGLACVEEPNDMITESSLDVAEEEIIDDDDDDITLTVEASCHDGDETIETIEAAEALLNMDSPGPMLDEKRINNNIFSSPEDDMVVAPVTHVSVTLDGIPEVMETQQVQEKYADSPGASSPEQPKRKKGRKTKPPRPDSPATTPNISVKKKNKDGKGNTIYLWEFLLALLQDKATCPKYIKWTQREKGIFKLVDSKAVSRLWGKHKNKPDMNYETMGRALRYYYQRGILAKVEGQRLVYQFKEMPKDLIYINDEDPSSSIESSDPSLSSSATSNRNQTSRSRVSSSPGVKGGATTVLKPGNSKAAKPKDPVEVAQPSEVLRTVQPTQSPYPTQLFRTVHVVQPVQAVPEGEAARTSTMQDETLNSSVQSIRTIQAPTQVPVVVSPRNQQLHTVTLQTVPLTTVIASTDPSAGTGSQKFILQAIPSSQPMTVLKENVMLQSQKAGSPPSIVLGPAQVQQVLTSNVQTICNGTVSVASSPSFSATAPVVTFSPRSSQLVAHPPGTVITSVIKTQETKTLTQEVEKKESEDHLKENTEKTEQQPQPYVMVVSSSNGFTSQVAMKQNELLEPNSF
# Sequence of ETV1 (P50549 whole entry): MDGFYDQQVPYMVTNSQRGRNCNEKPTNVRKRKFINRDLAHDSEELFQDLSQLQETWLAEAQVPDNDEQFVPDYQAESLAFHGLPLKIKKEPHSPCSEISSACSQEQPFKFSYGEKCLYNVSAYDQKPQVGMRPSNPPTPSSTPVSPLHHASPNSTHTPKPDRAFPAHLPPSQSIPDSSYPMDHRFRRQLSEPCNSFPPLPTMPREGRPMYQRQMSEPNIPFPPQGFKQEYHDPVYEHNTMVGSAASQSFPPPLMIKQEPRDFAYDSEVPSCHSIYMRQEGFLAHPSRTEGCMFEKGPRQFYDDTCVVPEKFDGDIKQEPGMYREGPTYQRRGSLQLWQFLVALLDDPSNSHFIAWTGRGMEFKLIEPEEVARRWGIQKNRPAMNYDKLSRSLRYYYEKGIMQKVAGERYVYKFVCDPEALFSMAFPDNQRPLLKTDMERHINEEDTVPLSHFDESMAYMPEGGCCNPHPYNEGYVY
# Sequence of ETV5 (P41161 whole entry): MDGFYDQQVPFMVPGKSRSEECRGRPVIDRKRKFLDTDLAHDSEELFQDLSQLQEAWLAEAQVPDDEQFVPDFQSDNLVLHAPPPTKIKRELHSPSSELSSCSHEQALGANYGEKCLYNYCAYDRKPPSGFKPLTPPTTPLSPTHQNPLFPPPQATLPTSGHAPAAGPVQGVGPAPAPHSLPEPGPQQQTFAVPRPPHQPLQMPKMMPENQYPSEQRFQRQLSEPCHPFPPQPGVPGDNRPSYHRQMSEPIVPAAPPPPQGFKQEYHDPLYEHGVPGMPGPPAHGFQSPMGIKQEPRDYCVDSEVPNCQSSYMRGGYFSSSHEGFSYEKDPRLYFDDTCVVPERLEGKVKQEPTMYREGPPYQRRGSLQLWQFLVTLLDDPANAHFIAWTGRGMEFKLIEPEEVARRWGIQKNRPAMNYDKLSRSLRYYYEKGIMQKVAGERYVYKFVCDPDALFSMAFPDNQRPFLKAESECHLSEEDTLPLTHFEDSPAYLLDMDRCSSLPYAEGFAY
# Sequence of SPIB (Q01892 whole entry): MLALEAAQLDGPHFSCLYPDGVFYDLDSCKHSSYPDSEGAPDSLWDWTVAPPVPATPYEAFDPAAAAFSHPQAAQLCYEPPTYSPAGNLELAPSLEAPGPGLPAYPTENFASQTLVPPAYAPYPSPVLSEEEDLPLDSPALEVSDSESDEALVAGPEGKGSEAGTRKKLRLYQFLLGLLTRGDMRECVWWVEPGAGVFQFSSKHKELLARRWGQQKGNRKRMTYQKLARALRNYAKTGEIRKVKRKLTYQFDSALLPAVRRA
# Sequence of CRX (O43186 whole entry): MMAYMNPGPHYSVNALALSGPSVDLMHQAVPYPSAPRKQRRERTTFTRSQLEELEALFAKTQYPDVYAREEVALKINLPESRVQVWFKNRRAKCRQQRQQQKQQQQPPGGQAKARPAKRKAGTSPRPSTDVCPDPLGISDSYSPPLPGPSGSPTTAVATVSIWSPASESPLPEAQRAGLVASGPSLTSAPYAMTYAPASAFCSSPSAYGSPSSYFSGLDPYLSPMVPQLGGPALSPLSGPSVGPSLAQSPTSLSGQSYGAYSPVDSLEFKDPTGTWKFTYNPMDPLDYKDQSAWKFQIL
# Sequence of HSF1 (Q00613 whole entry): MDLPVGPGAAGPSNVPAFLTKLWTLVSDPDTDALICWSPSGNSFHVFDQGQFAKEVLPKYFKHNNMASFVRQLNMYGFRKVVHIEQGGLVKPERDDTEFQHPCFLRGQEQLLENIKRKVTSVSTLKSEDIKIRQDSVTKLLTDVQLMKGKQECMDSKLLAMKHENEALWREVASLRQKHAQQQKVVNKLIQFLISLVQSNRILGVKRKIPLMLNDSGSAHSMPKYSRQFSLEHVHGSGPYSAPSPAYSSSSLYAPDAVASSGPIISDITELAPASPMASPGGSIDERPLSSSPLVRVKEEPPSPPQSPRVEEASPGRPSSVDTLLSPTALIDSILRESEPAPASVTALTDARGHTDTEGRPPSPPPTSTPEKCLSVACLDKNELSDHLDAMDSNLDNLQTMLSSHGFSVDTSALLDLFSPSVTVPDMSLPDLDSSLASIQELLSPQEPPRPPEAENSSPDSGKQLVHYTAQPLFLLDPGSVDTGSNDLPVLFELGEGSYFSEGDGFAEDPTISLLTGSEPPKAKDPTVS
sequence,measurement,setting,value
GATCCC,binding signal,[1],"1.16 fold enrichment (6-mer frequency, TF over GST control)"
same,binding signal,[2],"1.16 fold enrichment (6-mer frequency, TF over GST control)"
same,binding signal,[3],"1.15 fold enrichment (6-mer frequency, TF over GST control)"
same,binding signal,[4],"1.23 fold enrichment (6-mer frequency, TF over GST control)"
same,binding signal,[5],"1.27 fold enrichment (6-mer frequency, TF over GST control)"
same,binding signal,[6],"1.17 fold enrichment (6-mer frequency, TF over GST control)"
same,binding signal,[7],"1.11 fold enrichment (6-mer frequency, TF over GST control)"
same,binding signal,[8],"1.17 fold enrichment (6-mer frequency, TF over GST control)"
same,binding signal,[9],"1.14 fold enrichment (6-mer frequency, TF over GST control)"
same,binding signal,[10],"1.18 fold enrichment (6-mer frequency, TF over GST control)"
same,binding signal,[11],"1.13 fold enrichment (6-mer frequency, TF over GST control)"
same,binding signal,[12],"1.22 fold enrichment (6-mer frequency, TF over GST control)"
same,binding signal,[13],"1.22 fold enrichment (6-mer frequency, TF over GST control)"
same,binding signal,[14],"1.26 fold enrichment (6-mer frequency, TF over GST control)"
same,binding signal,[15],"1.2 fold enrichment (6-mer frequency, TF over GST control)"
same,binding signal,[16],"1.23 fold enrichment (6-mer frequency, TF over GST control)"
same,binding signal,[17],"1.18 fold enrichment (6-mer frequency, TF over GST control)"
same,binding signal,[18],"1.32 fold enrichment (6-mer frequency, TF over GST control)"
same,binding signal,[19],"1.22 fold enrichment (6-mer frequency, TF over GST control)"
